From PubChem BioAssay
TROY NFkB inh: inhibitors of TROY-dependent NF-kB signaling. Q293 LMP1-TROYcd NF-kB luciferase reporter, 4 h. inhibition, % at 10 µM. 360,000 tested, 0.98% active;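 active means compounds whose plate-normalised and pattern-corrected inhibition of the luciferase reporter signal at the single screening dose is 50% or more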
CF NFkB block: cystic fibrosis NF-kB activation inhibition. KKLEB NF-kB-GFP reporter, PAF-induced, GFP fluorescence overnight. 360,000 tested, 0.86% active. inhibition, % at 5 µM;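 active means at least 50% inhibition at 5 µM, scaled per plate between neutral and stimulator controls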;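 further: PAF is a Pseudomonas aeruginosa culture filtrate used as stimulus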
HIF-2a block: inhibitors of HIF-2a | AID 624352 | 360,000 tested, 0.72% active | 786-0 RCC cells HIF-2a reporter, luciferase luminescence, overnight | inhibition, % at 18.8 µM;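 active means inhibition of the luminescence signal of 40% or more relative to plate controls, in a single-dose primary screen at 18.75 µM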
Peg3 prom inh-1: Peg3 promoter activity inhibition; HeLa PEG-Prom luciferase reporter, luminescence, overnight; inhibition, % at 20 µM; 360,000 tested, 1.7% active; AID 588405;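 active means inhibition of at least 50% at 20 µM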
TWEAK-Fn14 inh: blocks TWEAK-Fn14 interaction in a reporter cell assay. TWEAK-stimulated Fn14 reporter cells, luciferase luminescence, 8 h. 360,000 tested, 2% active. inhibition, % at 10 µM; in the data active means inhibition above about 50%
KKLEB cytotox: counter-screen for CF NF-kB inhibitors: cytotoxicity; KKLEB CF airway cells viability, ATPlite luminescence, overnight; stronger effect = lower value; cells stimulated with P. aeruginosa culture filtrate; activity change (cytotoxicity), % at 5 µM; 360,000 tested, 0.36% active; AID 602141;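 active means corrected activity change at or below -50% at 5 µM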
Peg3 prom inh-2: confirmation of Peg3 promoter inhibitors; AID 602417; 1,300 tested, 84% active; shares compounds with Peg3 prom inh-1; inhibition, % at 20 µM; HeLa PEG-Prom luciferase reporter, luminescence, overnight;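 active means at 20 µM dose, 40% or more inhibition averaged across four replicates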
Large screens that a line does not name were inactive (follow-up assays come after a bar, where shown). Rows were chosen to be rich in hits. Some 4% of all compounds tested hit in one or more screens of this group.

CCOc1ccc(CNC(=O)C2CCN(c3nn4c(=O)cc(C)nc4s3)CC2)cc1	none
CN(C)c1ccc(-c2nc3ccccn3c2/N=C/c2ccc(Br)cc2)cc1	Peg3 prom inh-1 54, TWEAK-Fn14 inh 65 | Peg3 prom inh-2 41
Cc1c(OCC(=O)NC2CC(C)(C)NC(C)(C)C2)ccc2c1oc(=O)c1ccccc12	Peg3 prom inh-1 100 | Peg3 prom inh-2 85
Clc1cccc(Cc2c(-c3cccc(Cl)c3)nc3c4ccccc4ccn23)c1	none (no result: CF NFkB block, Peg3 prom inh-1, KKLEB cytotox)
O=C(C1CC(=O)N(C2CCCCC2)C1)N1CCN(c2cccc(C(F)(F)F)c2)CC1 (centres undefined)	none
CC1=NN(c2cccc(C(=O)O)c2)C(=O)/C1=C\C=C/c1ccccc1	TROY NFkB inh 54, CF NFkB block 64, HIF-2a block 59, Peg3 prom inh-1 78, TWEAK-Fn14 inh 91 | Peg3 prom inh-2 52
Cc1ccccc1S(=O)(=O)N(C)C[C@@H]1OCc2cnnn2CCCC(=O)N([C@@H](C)CO)C[C@H]1C	none
O=S(=O)(c1cccc(F)c1)N1CCN(c2nc(-c3cccnc3)nc3ccccc23)CC1	Peg3 prom inh-1 53 | Peg3 prom inh-2 55
C=CCc1cccc(/C=N/NC(=O)C(C)Nc2cccc(C)c2)c1O (centres undefined)	Peg3 prom inh-1 50 | Peg3 prom inh-2 44
CCN1C=CC(=C2C(=O)c3ccccc3C2=O)C=C1	TROY NFkB inh 68, HIF-2a block 87, Peg3 prom inh-1 97, TWEAK-Fn14 inh 101 | Peg3 prom inh-2 90
COC(=O)[C@@H](Cc1ccccc1)NC(=O)[C@H]1CCC(=O)N1C(=O)OCc1ccccc1	none
CCc1nc(N=Nc2c(O)[nH]c3ccccc23)c2c3c(sc2n1)CCC3	Peg3 prom inh-1 85 | Peg3 prom inh-2 inactive
CCCCc1nnc(NC(=O)CN2C(=O)NC3(CCCCC3)C2=O)s1	none
CCCNC(=O)c1ccc(N2CCC3(CC2)CC(c2cccc(Br)c2)=NO3)c([N+](=O)[O-])c1	none
CCCS(=O)(=O)c1nc(S(=O)(=O)c2ccc(C)cc2)c(N2CCN(CCO)CC2)s1	none
CCCCC(=O)NC(c1ccc(OC)c(OC)c1)c1c(O)ccc2ccccc12 (centres undefined)	none
Oc1[nH]c2c(Cl)cc(Cl)cc2c1N=NC(=S)NCC1CCCO1 (centres undefined)	Peg3 prom inh-1 97, TWEAK-Fn14 inh 103 | Peg3 prom inh-2 inactive
COc1cc2c(oc(=O)c3cc(C)cc(OC)c32)c2c(C3OC(C)C(O)C(C)(O)C3O)ccc(O)c12 (centres undefined)	HIF-2a block 58, Peg3 prom inh-1 100 | Peg3 prom inh-2 99
COc1ccccc1N(CC(=O)N/N=C/c1c(O)ccc2ccccc12)S(C)(=O)=O	Peg3 prom inh-1 50 | Peg3 prom inh-2 70
Cc1ccc(S(=O)(=O)c2nnn3c2nc(NC2CCN(Cc4ccccc4)CC2)c2ccccc23)cc1C	none
COc1ccc(-n2ncc3c(N(C)C4CCCCC4)ncnc32)cc1	TROY NFkB inh 91, HIF-2a block 70, Peg3 prom inh-1 71, TWEAK-Fn14 inh 104, KKLEB cytotox -79 | Peg3 prom inh-2 71
CC1CC(C)(C)CC2(C1)NC(=O)N(CC(=O)N1CCN(S(=O)(=O)c3cccs3)CC1)C2=O (centres undefined)	none
CCC(C)(C)c1ccc(Oc2ccc(N)cc2)cc1	TROY NFkB inh 89, HIF-2a block 88, Peg3 prom inh-1 72, TWEAK-Fn14 inh 101 | Peg3 prom inh-2 91
Fc1ccc(-c2nn(-c3ccccc3)cc2CNCc2ccccc2)cc1	Peg3 prom inh-1 62 | Peg3 prom inh-2 inactive
Cc1cc(S(=O)(=O)c2ccc(Cl)cc2)nc(S(=O)(=O)c2ccc(Cl)cc2)c1C#N	TROY NFkB inh 57, CF NFkB block 88, HIF-2a block 89, Peg3 prom inh-1 113, TWEAK-Fn14 inh 77, KKLEB cytotox -93 | Peg3 prom inh-2 97
O=C(c1ccco1)N1CCN(S(=O)(=O)c2ccc(Cl)cc2)CC1	none
CCc1ccc(NC(=O)CSc2nc3ccccc3c(=O)n2CCCN2CCC(C)CC2)cc1	Peg3 prom inh-1 93 | Peg3 prom inh-2 95
CCOC(=O)CN1C(=O)c2ccccc2C1=O	none
O=C(CNCCC1=CCCCC1)Nc1ccc(N2CCCCCC2)cc1	Peg3 prom inh-1 86 | Peg3 prom inh-2 99
CC(C)CC1C(=O)N(Cc2cn(CCC3OCCO3)nn2)CCS(=O)(=O)N1Cc1ccc(-c2ccc(F)cc2)cc1 (centres undefined)	Peg3 prom inh-1 50 | Peg3 prom inh-2 55
COc1ccc2c(c1)C(=O)N(c1ccccc1OC)C(=O)C2(C)C	none
Cc1cc(N2CCN(C(C(=O)NC3CCCC3)c3ccc(F)cc3)CC2)c2ccccc2n1 (centres undefined)	none (no result: TROY NFkB inh, CF NFkB block, Peg3 prom inh-1, TWEAK-Fn14 inh, KKLEB cytotox)
CCOc1cc(CNCCO)cc(Br)c1OCc1ccccc1Cl	Peg3 prom inh-1 106 | Peg3 prom inh-2 74
